Screens as filed in PubChem BioAssay.
Hits are enriched below; roughly 4% of the tested compounds scored in any of these assays.
Wnt bcat act = activators of Wnt/beta-catenin signaling; Wnt/beta-catenin reporter cell assay, activator, plate reader; activation, % at 9.35 µM; actives 1.2% (n = 300,000); AID 743398; in the data active means activation above about 30%, passing the limit was not always enough; inconclusive means no clear call, values can overlap the other calls;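 further: 0% = neutral control wells and 100% = positive control wells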
MITF TRPM1 HTS = increases MITF-driven TRPM1 promoter luciferase signal; SK-MEL-5 TRPM1-promoter luciferase, 24 h; % of positive control, neutral wells = 0; AID 588334; activation, % at 12.5 µM; actives 0.75% (n = 300,000);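 active means mean activation of at least 80% with every replicate also reaching 80%; inconclusive means mean reaches 80% but some replicate falls short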;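 further: 0% = neutral control wells and 100% = parthenolide positive control wells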
EWS-Fli block = inhibitors of EWS/Fli oncoprotein transcriptional activity. A673 NR0B1-luciferase reporter, viability-normalised. inhibition, % at 12.6 µM. actives 0.67% (n = 350,000);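 active means mean inhibition of at least 50% after viability correction, with every replicate also passing that limit; inconclusive means mean reaches 50% but only one of two replicates passes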;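 further: firefly luciferase signal divided by Alamar Blue viability fluorescence both relative to DMSO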
esBAF inh = blocks esBAF chromatin remodeling in mouse ES cells; Bmi1-luciferase knock-in reporter, 24 h; 100% = twice the neutral-well signal; reporter increase, % at 12.5 µM; actives 2% (n = 350,000); AID 602393; in the data active means activation above about 40%; inconclusive means no clear call, values can overlap the other calls;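 further: 0% = median of the plate's neutral control wells and 100% = double that signal; a rise in the Bmi1 reporter signal indicates esBAF inhibition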
MITF TRPM1 inh = MITF TRPM1 promoter inhibition in SK-MEL-5 cells; SK-MEL-5 TRPM1 promoter luciferase, 24 h; inhibition, % at 12.5 µM; actives 0.83% (n = 330,000);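 active means mean inhibition across replicates of 60% or more, whatever share of single replicates reaches that level; inconclusive means some that reach 60%, reason not given; inactive means mean inhibition across replicates below 60%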
PAX8 reporter = inhibitors of PAX8 transcriptional activity in RMG-I cells; RMG-I TPO-luciferase reporter, SteadyGlo, 24 h; inhibition, % at 12.6 µM; actives 1.2% (n = 360,000);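 active means mean replicate inhibition at least 60% with every replicate also reaching 60%; inconclusive means only one of the two criteria is met; inactive means mean below 60% and not all replicates reaching 60%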;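 further: luciferase light reporting Pax8 driven TPO promoter activity; plate controls were median of neutral control wells for no effect and mitoxantrone controls for full effect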
An asterisk follows results filed as active; ? = inconclusive; nt = not tested or not shown.

SMILES	Wnt bcat act	MITF TRPM1 HTS	EWS-Fli block	esBAF inh	MITF TRPM1 inh	PAX8 reporter
COc1ccc(NC(=O)C(=O)NCCC2CCCCN2S(=O)(=O)c2cccs2)cc1 (stereo not drawn)	-6.9	-37.0	58.3*	-13.9	37.0	35.3
Cc1onc(C(=O)N2CCC(Cc3ccccc3)CC2)c1[N+](=O)[O-]	-3.6	0.0	59.2*	-0.4	0.3	?
CO[C@@H]1CN(C)C(=O)c2cc(NC(=O)Nc3ccccc3)ccc2OC[C@@H](C)N(C(=O)CC2CC2)C[C@@H]1C	nt	nt	3.0	-9.5	nt	0.2
Cc1noc(C)c1NC(=O)N(C)C[C@@H]1OCCCC[C@H](C)Oc2ccc(NS(=O)(=O)c3c(C)noc3C)cc2C(=O)N([C@H](C)CO)C[C@@H]1C	nt	nt	-7.6	3.5	nt	-4.6
O=C(c1cccc(Br)c1)c1coc2ccc(O)cc12	-3.7	90.4*	-57.2	69.9*	-83.7	-60.0
O=C(Nc1ccc(N2CCOCC2)c(Cl)c1)c1ccc(F)cc1	16.0	121.9*	-190.7	?	-120.0	nt
CC(C)NC(=O)Nc1cccc2c1O[C@H](CN(C)S(=O)(=O)c1ccc(Cl)cc1)[C@@H](C)CN([C@@H](C)CO)C2=O	nt	nt	-2.6	-0.1	nt	4.4
O=[N+]([O-])c1cccc(C=NNc2ccccc2)c1	-2.6	60.8	-92.3	?	-61.0	1.5
COc1ccc(NC(=S)NC(=O)c2ccccc2Cl)cc1	nt	?	-47.5	61.9*	-81.2	-92.3
O=C(COc1ccccc1)Nc1cccc(-c2nc3cc4ccccc4cc3[nH]2)c1	nt	105.5*	nt	6.5	-104.7	nt
CCCN1C[C@H](C)[C@H](OC)CN(C)C(=O)c2cc(NC(=O)CC(F)(F)F)ccc2OC[C@@H]1C	nt	nt	-4.3	nt	nt	8.2
C[C@H](CO)N1C[C@H](C)[C@H](CN(C)C(=O)C2CC2)Oc2cc(C#CCN(C)C)ccc2S1(=O)=O	nt	nt	-14.2	2.4	nt	nt
COc1cccc(/C=N/NC(=O)c2cccc(N3CCCC3=O)c2)c1	17.8	77.2	-79.9	72.7*	-74.1	-185.6
COc1ccccc1S(=O)(=O)N[C@@H]1C=C[C@H](CC(=O)NCc2cc(F)cc(F)c2)O[C@H]1CO	nt	nt	-1.0	-2.0	nt	-4.1
COCc1cccc(-c2csc(C(O)c3ccccc3)n2)c1 (stereo not drawn)	7.9	nt	-62.5	53.3*	nt	-88.7
Nc1c(C(=O)N/N=C/c2ccccc2)cnn1-c1ccccc1	0.1	64.0	-91.8	48.5*	-65.9	-34.2
COCc1cn(CC[C@@H]2CC[C@@H](NC(=O)CCN3CCCCC3)[C@@H](CO)O2)nn1	nt	nt	2.1	0.7	nt	-9.0
Cn1nnnc1Sc1ncnc2scc(-c3cccc(Br)c3)c12	-24.6	-82.2	?	23.6	83.6*	90.7*
COCC(=O)N1[C@H](CO)[C@@H](c2ccccc2)C12CN(C(=O)c1cccc(F)c1)C2	nt	nt	-1.9	nt	nt	-8.1
CCN1CCN(CCNC(=O)c2ccc3nc(-c4cccc(C)c4)c(-c4cccc(C)c4)nc3c2)CC1	-0.2	-86.5	21.2	-42.3	86.6*	6.8
C[C@H]1CCCCO[C@H](CN(C)Cc2ccc3c(c2)OCO3)[C@@H](C)CN([C@@H](C)CO)C(=O)c2cc(NC(=O)c3ccncc3)ccc2O1	nt	nt	-8.4	-13.2	nt	-46.2
C[C@H](CO)N1C[C@H](C)[C@H](CN(C)C(=O)Nc2ccc(C(F)(F)F)cc2)OCCCC[C@H](C)Oc2ccc(NS(=O)(=O)c3cccs3)cc2C1=O	nt	nt	8.5	-7.1	nt	65.7*
Cc1noc(C)c1NC(=O)N(C)C[C@H]1Oc2ccc(NC(=O)Nc3cccc4ccccc34)cc2C(=O)N([C@H](C)CO)C[C@H]1C	nt	nt	0.5	-0.7	nt	7.4
N#Cc1nc(NCC(F)F)nc(Nc2cc(F)cc(F)c2)n1	5.7	-72.7	-11.2	3.6	74.6*	98.0*
N/C(=N\OC(=O)COc1ccc2ccccc2c1Br)c1ccccn1	43.7*	?	-37.9	85.1*	-84.5	-108.9
SMILES	Wnt bcat act	MITF TRPM1 HTS	EWS-Fli block	esBAF inh	MITF TRPM1 inh	PAX8 reporter
O=C(c1ccc2c(c1)OCCO2)N1CCN(c2ccc(C(F)(F)F)cn2)CC1	nt	nt	4.2	2.8	nt	11.9
O=C(C[C@@H]1CC[C@H]2[C@@H](COC[C@@H](O)CN2C(=O)C2CC2)O1)NCc1ccccc1Cl	nt	nt	-1.8	0.8	nt	-4.6
C[C@@H]1CN([C@@H](C)CO)C(=O)c2cc(N(C)C)ccc2O[C@@H]1CN(C)Cc1ccc(C(=O)O)cc1	nt	nt	5.8	1.9	nt	-0.3
CCNC(=O)C[C@@H]1CC[C@H]2[C@H](COc3ccc(NC(=O)c4cccc(C(F)(F)F)c4)cc3C(=O)N2C)O1	nt	nt	-4.2	-0.3	nt	-7.3
Cc1noc(C)c1S(=O)(=O)Nc1ccc2c(c1)C(=O)N([C@@H](C)CO)C[C@@H](C)[C@H](CN(C)Cc1ccc(Cl)c(Cl)c1)OCCCC[C@@H](C)O2	nt	nt	19.0	-0.2	nt	68.8*
Cc1cc(NC(=O)c2ccc(OCC3CCCO3)cc2)ccc1Br (stereo not drawn)	52.0*	nt	-34.1	70.6*	nt	-107.1
CCCNC(=O)N(C)C[C@H]1N[C@@H](CO)[C@@H]1c1ccc(C2=CCCCC2)cc1	nt	nt	44.8	-11.9	nt	102.9*
O=C(NCc1ccccc1)C1=C[C@@H](c2ccccc2)C[C@@H](OCc2ccc(CO)cc2)O1	-0.4	-6.2	24.4	13.8	4.0	-1.2
